# System: RARa:RXR (NR concentration 270 nM, RXRa partner concentration 90 nM)
# Experiment: PBM binding z-score (relative to random genomic background probes); higher = stronger binding; sequences stand for … in GC…GCGATTGACAGCGTAGAATGAAGG
# How it was run: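 Scanned fluorescence from custom Agilent 4×180K protein-binding microarrays was regression-normalized. Binding z-scores use random background probes as reference. Ligand-free nuclear receptor dimers were incubated on the arrays for 1 h and detected with antibodies against each partner (one per run).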
row,Sequence,PBM binding z-score
1,TCAATGAGGTTAAAGATCAGGGAACGTGGCGTCG,3.15
2,TAGCTTAGGTCATTGGGCCAGTATAGTACGCATC,2.53
3,GGAACCAGGGCAAGTTGATAGCAGAGTTTGATGG,0.217
4,TTACCAAGATGAAGGTCGTTGATCCCTCTGTAGA,1.18
5,TCTTGTAGATCAAGCAGGTTAAGAACGCCTGAGT,0.48
6,TGAATGAGGTTAAAGATCAGGGCACGTGGCGTCG,3.3
7,ATCTCTAGGTAAGACTCCGTTCAGTGAAGAACGC,0.105
8,CCAGACAGGTAAAAGGTAACTCAGTCTGGTACGC,0.712
9,TCATATAGGTAAAAGGTGAAATTCGGTGTGGTAA,2.81
10,GGAACGAGGACAAGTTGATAGCAGAGTTTGATGG,0.108
11,TCGAGTAGGTTTGTCGGGGCATTCAGCCAACATA,0.224
12,GATACAGGGTCAGCTAGAGGCCAGAGTGTGGAAA,4.66
13,TAGCCAAGGTCATGGGCCAGTATACCACGCGAAC,4.73
14,GCTAGTTGGTGAGTAAAAGGTCACACACCGGTCG,5.64
15,CCTACTGGGCCATCAGATCATTGATATCAACGTT,-0.391
16,TAGCCTAGGTCATCCGGGCCAGTATAGTGTCGGC,2.61
17,CGTCCAAGGTCAAAGGACAGTGAAGAGATGACGG,4.39
18,TCACGGAGGACACGAAAGGTCAGAGCTCGACATC,4.8
19,AATGCAGGGTCACTAGGCCAGAGTAGGTACGAAT,4.25
20,CGAACTAGGTCATTGGCAGGACAGTGAATAGTAA,2.11
21,TCATATAGGTAATACAGGTGAAGGTCGGCATCTA,1.69
22,AGAATGAGGTTAAGATCAGTGAAACAGAATACAT,1.84
